Assay results reported in PubChem BioAssay AID1159580 (chemical genetic matrix, 2015).
Several values for one entry are separate records, joined by “and”; a condition that tells them apart may be missing. Equal entries are not always repeated. Screen size: about 5,500 compounds; about 2,000 (36%) were called active. Another 18% or so got no clear call; they are omitted. No stated cut-off is given here; in the data, active means normalized growth mostly below about 0.91 (no sharp cut-off); inconclusive means no clear call, values can overlap the other calls; inactive means mostly above about 0.92. This is one part of the list.

Experiment: chemical genetic growth profiling, strain panel (AID 1159580);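 further: tested at 20 µM; growth read once vehicle control cultures reached saturation at 30 °C; 1 = growth at the plate median or of vehicle wells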
Settings: S. cerevisiae deletion strains, growth OD

Measured: normalized growth

CC1CCC2(OC1)OC1CC3C4CC[C@H]5C[C@@H](O)CC[C@]5(C)C4CC(=O)[C@]3(C)C1C2C (stereo partly specified)
inactive: locus YAL013W, strain DEP1, stronger effect = lower value 1.01 | locus YAL021C, strain ccr4, stronger effect = lower value 0.997 | locus YAL026C, strain drs2, stronger effect = lower value 1.03 | locus YAL030W, strain snc1, stronger effect = lower value 1.01 | locus YBL061C, strain skt5, stronger effect = lower value 1.02 | locus YBR009C, strain hhf1, stronger effect = lower value 0.983 | locus YBR021W, strain FUR4, stronger effect = lower value 0.991 | locus YBR023C, strain chs3, stronger effect = lower value 1.02 | locus YBR171W, strain sec66, stronger effect = lower value 1.02 | locus YBR229C, strain ROT2, stronger effect = lower value 1.01 | locus YBR231C, strain swc5, stronger effect = lower value 0.996 | locus YBR279W, strain paf1, stronger effect = lower value 1.01 | locus YCL011C, strain gbp2, stronger effect = lower value 1.04 | locus YCL016C, strain dcc1, stronger effect = lower value 1.01 | locus YCL029C, strain bik1, stronger effect = lower value 0.973 | locus YCL061C, strain MRC1, stronger effect = lower value 1.02 | locus YCL069W, strain vba3, stronger effect = lower value 1.02 | locus YCR088W, strain abp1, stronger effect = lower value 1.03 | locus YDL005C, strain med2, stronger effect = lower value 1.01 | locus YDL035C, strain GPR1, stronger effect = lower value 1.01 | locus YDL040C, strain nat1, stronger effect = lower value 1.01 | locus YDL074C, strain BRE1, stronger effect = lower value 0.974 | locus YDL101C, strain DUN1, stronger effect = lower value 1.01 | locus YDL134C, strain PPH21, stronger effect = lower value 1.01 | locus YDL185W, strain tfp1, stronger effect = lower value 0.981 | locus YDL192W, strain arf1, stronger effect = lower value 0.992 | locus YDR001C, strain nth1, stronger effect = lower value 1.01 | locus YDR069C, strain doa4, stronger effect = lower value 1 | locus YDR101C, strain arx1, stronger effect = lower value 0.974 | locus YDR137W, strain rgp1, stronger effect = lower value 1.02 | locus YDR150W, strain NUM1, stronger effect = lower value 1.01 | locus YDR159W, strain sac3, stronger effect = lower value 0.962 | locus YDR162C, strain NBP2, stronger effect = lower value 1.01 | locus YDR195W, strain ref2 1.04 | locus YDR297W, strain sur2, stronger effect = lower value 0.995 | locus YDR318W, strain mcm21, stronger effect = lower value 0.975 | locus YDR334W, strain swr1, stronger effect = lower value 1.01 | locus YDR335W, strain msn5, stronger effect = lower value 1.02 | locus YDR388W, stronger effect = lower value 0.982 | locus YDR392W, strain spt3, stronger effect = lower value 0.866 | locus YDR502C, strain sam2, stronger effect = lower value 0.98 | locus YEL003W, strain gim4, stronger effect = lower value 0.999 | locus YEL037C, strain rad23, stronger effect = lower value 1.02 | locus YEL061C, strain CIN8 (second series), stronger effect = lower value 1.01 | locus YEL061C, strain CIN8, stronger effect = lower value 1.01 | locus YER015W, strain faa2, stronger effect = lower value 1 | locus YER016W, strain bim1, stronger effect = lower value 1.01 | locus YER110C, stronger effect = lower value 0.978 | locus YER111C, strain swi4, stronger effect = lower value 1.01 | locus YER155C, strain BEM2 (second series), stronger effect = lower value 0.97 | locus YER155C, strain BEM2, stronger effect = lower value 1.01 | locus YER167W, strain BCK2, stronger effect = lower value 1.01 | locus YFR010W, strain ubp6, stronger effect = lower value 0.997 | locus YGL078C, strain dbp3, stronger effect = lower value 0.982 | locus YGL086W, strain mad1, stronger effect = lower value 0.998 | locus YGL167C, strain pmr1, stronger effect = lower value 1.01 | locus YGL173C, strain kem1, stronger effect = lower value 0.992 | locus YGL227W, strain vid30, stronger effect = lower value 1.02 | locus YGL240W, strain doc1, stronger effect = lower value 1 | locus YGL248W, strain PDE1, stronger effect = lower value 1.02 | locus YGL253W, strain hxk2, stronger effect = lower value 1.01 | locus YGR078C, strain PAC10, stronger effect = lower value 0.989 | locus YGR135W, strain pre9, stronger effect = lower value 0.987 | locus YGR229C, strain SMI1, stronger effect = lower value 1 | locus YGR252W, strain gcn5, stronger effect = lower value 0.992 | locus YHR013C, strain ard1, stronger effect = lower value 1.02 | locus YHR027C, strain rpn1, stronger effect = lower value 1.02 | locus YHR030C, strain SLT2, stronger effect = lower value 1.01 and 0.963 | locus YHR079C, strain IRE1 (second series), stronger effect = lower value 0.988 | locus YHR079C, strain IRE1, stronger effect = lower value 0.962 | locus YHR094C, strain hxt1, stronger effect = lower value 0.991 | locus YHR129C, strain ARP1, stronger effect = lower value 1 | locus YHR142W, strain chs7, stronger effect = lower value 1.03 | locus YHR200W, strain rpn10, stronger effect = lower value 0.987 | locus YIL066C, strain RNR3, stronger effect = lower value 1.01 | locus YIL073C, strain SPO22, stronger effect = lower value 0.983 | locus YIL125W, strain kgd1, stronger effect = lower value 0.989 | locus YIR030C, strain dcg1, stronger effect = lower value 0.984 | locus YJL092W, strain hpr5, stronger effect = lower value 1.01 | locus YJL095W, strain BCK1 (second series), stronger effect = lower value 1.01 | locus YJL095W, strain BCK1, stronger effect = lower value 1 and 0.964 | locus YJL115W, strain asf1, stronger effect = lower value 1.03 | locus YJL129C, strain trk1, stronger effect = lower value 1.04 | locus YJL134W, strain LCB3, stronger effect = lower value 1.01 | locus YJL154C, strain vps35, stronger effect = lower value 1.03 | locus YJL164C, strain tpk1, stronger effect = lower value 0.989 | locus YJL166W, strain qcr8, stronger effect = lower value 1 | locus YJL168C, strain set2, stronger effect = lower value 0.986 | locus YJL187C, strain SWE1 (second series), stronger effect = lower value 0.997 | locus YJR043C, strain POL32, stronger effect = lower value 1 | locus YJR066W, strain TOR1, stronger effect = lower value 0.927
